Assay outcomes: PubChem BioAssay, National Center for Advancing Translational Sciences (NCATS)
RORg inh: ROR gamma (mouse) transcription inhibition. Potency, µM (series often up to 53.6 µM), for the others: at the highest dose activity change, negative = inhibition, usual class: inhibitors. Drosophila S2 Gal4-RORgamma UAS-luciferase reporter, 20 h. actives 5.4% (n = 310,000); further: potency means the concentration at half of the fitted maximal effect; nearly all actives have a fitted effect of over 60% in size
Target sequence (P51450 whole entry, looked up, the tested form may be a part): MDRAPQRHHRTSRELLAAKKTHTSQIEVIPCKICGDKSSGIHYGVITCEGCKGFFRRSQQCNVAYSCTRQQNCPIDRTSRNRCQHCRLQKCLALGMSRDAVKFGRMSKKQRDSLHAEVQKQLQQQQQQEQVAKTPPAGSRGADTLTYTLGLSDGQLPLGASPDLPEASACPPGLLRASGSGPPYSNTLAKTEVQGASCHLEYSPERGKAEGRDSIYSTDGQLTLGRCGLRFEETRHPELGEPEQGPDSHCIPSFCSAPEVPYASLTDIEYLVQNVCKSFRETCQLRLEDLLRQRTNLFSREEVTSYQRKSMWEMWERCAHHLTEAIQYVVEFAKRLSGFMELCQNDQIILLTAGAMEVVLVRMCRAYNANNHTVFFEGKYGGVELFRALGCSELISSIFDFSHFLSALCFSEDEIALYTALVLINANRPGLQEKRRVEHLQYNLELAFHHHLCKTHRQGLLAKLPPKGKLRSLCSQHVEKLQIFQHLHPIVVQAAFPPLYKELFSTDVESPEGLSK
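Drosophila Schneider cells stably carrying a metallothionein-driven Gal4 DBD–ROR gamma fusion and a UAS-Photinus luciferase reporter were exposed to compound for 1 hr, then induced with copper sulfate (700 uM final) for 20 hr at ambient temperature before luminescence reading.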
DT40 TDP1 no CPT: qHTS for Inhibitors of human tyrosyl-DNA phosphodiesterase 1 (TDP1): qHTS in cells in absence of CPT. actives 15% (n = 420,000). Potency, µM (highest dose often 46.2 µM), for the others: at the top dose activity change, negative = growth inhibition, usual class: inhibitors. AID 686978, 2013. DT40 Tdp1-/- hTDP1 cells, no CPT, ATP luminescence, 48 h; further: potency means the concentration at half of the fitted maximal effect; nearly all actives have a fitted effect of over 55% in size
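No-CPT arm: Tdp1-/-;hTDP1 DT40 cells (400/well) plus compounds, incubated ≥48 hr at 37 °C. Readout CellTiter-Glo luminescence.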
ELG1 DNA repair: ELG1-dependent DNA repair inhibition; HEK293T ELG1-luciferase reporter, luminescence, 16 h; DNA damage induced by 5-fluorouridine; actives 2.3% (n = 330,000); Potency, µM (titrated, usually from 46.1 µM), for inactives: at the highest dose activity change, negative = inhibition, most hits filed as inhibitors; AID 504467; further: potency means the concentration at half of the fitted maximal effect; nearly all actives have a fitted effect of over 55% in size
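Cells (2,000 per well) received 5-fluorouridine plus test compound or DMSO and were incubated 16 hr at 37 °C, 5% CO2. Luciferase activity was read by luminescence 30 min after ONE-Glo addition; signal suppression marked inhibition of damage-induced ELG1 function.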
Gal4-VP16 FLuc: inhibits Gal4-VP16 luciferase reporter, ROR gamma counter-screen. Drosophila S2 Gal4-VP16 UAS-luciferase, luminescence, 20 h. Potency, µM (doses to about 53.6 µM), for the others: top-dose activity, negative = inhibition, most hits filed as inhibitors. actives 3.5% (n = 310,000);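 further: Gal4-VP16 expression switched on by copper sulfate through the metallothionein promoter; potency means the concentration at half of the fitted maximal effect; nearly all actives have a fitted effect of over 50% in size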
IL1B secr inh: inhibitors of inflammasome signaling (IL-1 beta secretion). THP-1 LPS/ATP IL-1B secretion, AlphaLISA, 16 h; active compounds read low. actives 4.7% (n = 360,000). activity change, % at 57.5 µM; in the data active means activity change below about -50%; inconclusive means mostly about -30% to -49%
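Secreted IL-1B measured by AlphaLISA bead assay after 16 h compound exposure of THP-1 cells; compounds (final up to 57.5 uM) added 1 h before LPS (250 ng/mL) and ATP (1.25 mM) stimulation; lower signal means less secretion.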
DT40 TDP1 CPT: DT40-hTDP1 cell growth loss with CPT; chicken DT40 Tdp1-/-;hTDP1 cells + 20 nM CPT, ATP luminescence, 48 h; Potency, µM (titrated, usually from 46.2 µM), for inactives: at the highest dose activity change, negative = growth inhibition, usual class: inhibitors; actives 12% (n = 420,000); AID 686979; further: potency means the concentration at half of the fitted maximal effect; nearly all actives have a fitted effect of over 55% in size
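Cell growth measured by CellTiter-Glo luminescence after a minimum 48 h, 37 C compound exposure with 20 nM CPT in Tdp1-knockout DT40 cells stably expressing hTDP1, seeded 400/well; qHTS titration format.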
ELG1 FLuc counter: luciferase inhibition in cell-free luciferin readout for ELG1 hits | shares compounds with ELG1 DNA repair | actives 3% (n = 350) | Potency, µM (top dose mostly 46.1 µM), inactives show at the top dose activity change, negative = inhibition, usual class: inhibitors | cell-free firefly luciferase luminescence counter-screen, ViewLux | AID 624247; further: potency means the concentration at half of the fitted maximal effect
ELG1-Luc inh: human ELG1 repair inhibition, luciferase-tagged ELG1 confirmation | AID 624248 | actives 68% (n = 670) | HEK293T ELG1-luciferase levels, luminescence; cells co-treated with 5-fluorouridine | shares compounds with ELG1 DNA repair | Potency, µM (titrated, usually from 46.1 µM), for inactives: top-dose activity change, negative = inhibition, hits mostly inhibitors; further: potency means the concentration at half of the fitted maximal effect; nearly all actives have a fitted effect of over 55% in size
ELG1 MMS Luc: confirmation of human ELG1 repair inhibitors, MMS stimulated. actives 53% (n = 670). HEK293T luciferase-tagged ELG1 level, MMS stimulated. AID 624249. shares compounds with ELG1 DNA repair. Potency, µM (top dose mostly 46.1 µM), for the others: at the highest dose activity change, negative = inhibition, hits mostly inhibitors; further: potency means the concentration at half of the fitted maximal effect; nearly all actives have a fitted effect of over 60% in size
ELG1 5FU viab: confirmation of ELG1 repair inhibitors: viability with 5FU. shares compounds with ELG1 DNA repair. cell viability with 5-FU, ELG1-dependent repair. Potency, µM (titrated, usually from 46.1 µM), without a hit: top-dose activity change, negative = viability loss, most hits filed as cytotoxic. 670 tested, under 10 active;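 further: ELG1-luc HEK293T cells cotreated with 5-fluorouridine at 10 µM final; potency means the concentration at half of the fitted maximal effect; viability measured 16 h after compound addition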
ELG1 MMS viab: confirmation of ELG1 repair inhibitors: viability with MMS | Potency, µM (titrated, usually from 46.1 µM), for the others: at the top dose activity change, negative = viability loss, most hits filed as cytotoxic | shares compounds with ELG1 DNA repair | Cell viability with MMS, ELG1-dependent DNA repair | actives 33% (n = 670) | AID 624251;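 further: ELG1-luc HEK293T cells co-treated with 10 µM MMS; potency means the concentration at half of the fitted maximal effect; viability read 16 h after compound addition; nearly all actives have a fitted effect of over 60% in size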
Cell viab unstim: affects unstimulated cell viability, ELG1 hit counter-screen; AID 624252; actives 8% (n = 900); Potency, µM (highest dose often 45.9 µM), for inactives: at the top dose activity change, negative = loss of viability, most hits filed as cytotoxic; shares compounds with ELG1 DNA repair; cell viability counter-screen, unstimulated, luminescence;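 further: potency means the concentration at half of the fitted maximal effect; compound exposure lasted 16 hours before reading; nearly all actives have a fitted effect of over 55% in size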
FLuc biochem: inhibits purified firefly luciferase, counter-screen for ELG1 hits. purified firefly luciferase, luminescence counter-screen. AID 624253. Potency, µM (highest dose often 57.5 µM), for inactives: top-dose activity, negative = inhibition, actives largely listed as inhibitors. actives 10% (n = 350). shares compounds with ELG1 DNA repair; further: potency means the concentration at half of the fitted maximal effect
An asterisk follows results filed as active; ? = inconclusive; . = no result shown; [ ] = dose if it differs, or a comment. Shown are actives, neighbours in structure and some others; about 21% of the full set was active somewhere. Unless noted, the call rests on the fitted dose curve; in most records, active means well fitted curve in the direction sought with a large enough effect; inconclusive means small, poorly fitted or top-dose-only effect, or another doubt; inactive means no such curve, though single readings can be large; an effect the other way counts as inactive or inconclusive. On the % scale 0 is the no-effect control and ±100 the full control effect.

SMILES	RORg inh	DT40 TDP1 no CPT	ELG1 DNA repair	Gal4-VP16 FLuc	IL1B secr inh	DT40 TDP1 CPT	ELG1-Luc inh	ELG1 MMS Luc	ELG1 5FU viab	ELG1 MMS viab	Cell viab unstim	others
COc1cccc(NS(=O)(=O)c2ccc3c(c2)CCCN3C(C)=O)c1	4%	?	?	-6%	25	?	.	.	.	.	.
COc1ccc(-c2noc(CCCC(=O)NC3CCCC3)n2)cc1	4.5µM*	16µM*	4.6µM*	14µM*	-13	16µM*	?	5.6µM*	1%	7.1µM*	?
COCC1CCCN(Cc2ccc3c(c2)CN(C(=O)c2cn4ccc(C)cc4n2)CCO3)C1 (configuration not stated)	.	-17%	.	.	.	-11%[9.04 µM]	.	.	.	.	.
CCc1nc2ccc(C(=O)Nc3cccc(NS(C)(=O)=O)c3)cn2c1N(C=O)CCC(C)C	.	?	.	.	-23	?	.	.	.	.	.
C=CCn1c(C)c(C(C)=O)c(N2CCCC2)nc1=S	-19%	-19%	3%	2%	43	?	.	.	.	.	.
COc1ccc(C2=Nn3c(nnc3-c3ccncc3)SC2)cc1OC	-27%	?	?	12%	?	?	7.9µM*	-17%	?	6%	-6%	ELG1 FLuc counter=32%;FLuc biochem=-2%
CC1CN(C(=O)COC(=O)/C=C/c2cccc([N+](=O)[O-])c2)CC(C)O1 (configuration not stated)	.	-25%	1.5µM*	.	0	-19%	-17%	?	-5%	?	?
COc1ccc(/C=N/OCC(=O)NCc2cccs2)c(OC)c1	36%	-18%	-16%	5%	-5	-4%	.	.	.	.	.
O=C1NC[C@H](c2ccccc2)OC(=O)[C@@H](Cc2ccc(F)cc2)C/C=C\C[C@H]1CC(=O)N(CCO)Cc1ccccc1	.	?	2.6µM*	.	0	8.2µM*	7.9µM*	13µM*	?	?	?
CCCCOc1ccc(C(=O)Nc2ccc(SC(F)F)cc2)cc1OC	1%	?	-3%	0%	-15	-21%	.	.	.	.	.
C=CCn1c(=O)c2ccccc2n2c(SCc3nnc(-c4ccccc4Br)o3)nnc12	17%	-21%	?	-9%	-6	?	.	.	.	.	.
CCOc1ccc2oc(C(=O)Nc3nccs3)c(C)c2c1	.	-20%	?	.	9	-26%	.	.	.	.	-8%
COc1ccc(N2CCN(C(=O)C3CCCN(c4ncnc5c4nc4n5CCCCC4)C3)CC2)cc1 (configuration not stated)	40%	16µM*	3.7µM*	-11%	-2	21µM*	10µM*	?	?	-7%	?	ELG1 FLuc counter=56%;FLuc biochem=-4%
CCc1nc2cc(NC(=O)C3(C)CCCN(C(C)C)C3)ccc2o1 (configuration not stated)	.	2%	.	.	24	-12%	.	.	.	.	.
Cc1nc(N2CCCCC2)c2c(C)c(C(=O)Nc3cccc(C(F)(F)F)c3)sc2n1	-31%	?	?	?	-8	?	.	.	.	.	.
COc1ccc(OC)c(CC(=O)Nc2ccc3c(c2)CCC3)c1	25%	-26%	-20%	-4%	0	-4%	.	.	.	.	.
Cc1ccc(N2CCN(C(=O)Cn3ncc4c([nH]c5ccc(C)cc54)c3=O)CC2)c(C)c1	.	-29%	.	.	.	-25%	.	.	.	.	.
COc1ccc(/C=C/c2cnc3ccccc3n2)cc1OC	.	20µM*	.	.	.	?	.	.	.	.	-4%	ELG1 FLuc counter=-8%;FLuc biochem=0.21µM*
CCOC(=O)Cn1c(=NC(=O)C(C)C)sc2c(C)cc(C)cc21	21%	15µM*	3.3µM*	-7%	31	?	14µM*	-3%	8%	?	?
CC1CN(S(=O)(=O)c2ccc(C(=O)NCCCn3ccnc3)cc2)CC(C)O1 (configuration not stated)	19%	?	0.73µM*	-5%[10 µM]	-12	-26%	5%	0.028µM*	-3%	0.032µM*	?	ELG1 FLuc counter=?;FLuc biochem=-7%
CS(=O)(=O)N1CCCC(c2nc(-c3ccc(S(=O)(=O)NCc4ccccc4)cc3)no2)C1 (configuration not stated)	10%[10 µM]	10µM*	3.7µM*	?	0	13µM*	14µM*	2µM*	-20%	2µM*	14µM*
O=C(NCc1ccco1)/C(=C\c1cccnc1)NC(=O)c1ccccc1F	-2%	-3%	-3%	2%	9	10%	.	.	.	.	.
CCOC(=O)c1nc(Nc2ccc(C(C)=O)cc2)c2ccccc2n1	10%	15µM*	1.6µM*	-6%	-11	16µM*	2.8µM*	?	?	7%	-12%
